Inconclusive results are not listed. Values without a mark were called inactive. Active and inactive are the calls of the source. Unless noted, calls follow the shape of the dose curve; as a rule, active = well fitted inhibition curve with a large enough effect; inconclusive = small, poorly fitted or top-dose-only effect; inactive = no such curve, though single readings can be large or run the other way.
Assay: S16 Schwann cell PMP22 intronic element firefly luciferase assay (AID 624032); also: nearly all actives have a fitted effect of over 30% in size; also: potency is read from the fitted curve at half-maximal effect;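 as to activity change, negative = inhibition: plate controls were DMSO for no effect and PTC124 positive control mean for full effect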
Details: S16 rat Schwann cells, PMP22 element FLuc, 24 h; series mostly up to 57.5 µM; activity change, negative = inhibition: at the top concentration
Summary of the method: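 Rat S16 Schwann cells stably carrying a PMP22 intronic element-driven Fluc reporter were seeded overnight, then exposed to compounds for 24 h at 37 °C. Luminescence was normalized to PTC124 (positive control) and DMSO (0% activity).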

SMILES	activity change, negative = inhibition	Potency
[N-]=[N+]=CC(=O)OCC(N)C(=O)O (centres undefined)	3.66%	
C[N+]1(C)CCCCC1COC(=O)C(O)(c1ccccc1)c1ccccc1 (centres undefined)	-8.43%	
N#CC1(N2CCCCC2)CCCCC1	-27.4%	
FC(F)OC(F)(F)C(F)Cl (centres undefined)	64.5%	
S=C(S)N1CCNCC1	-47.4%	
CNC1(c2ccccc2Cl)CCCCC1=O (centres undefined)		inactive
CCON=O	0.0081%	
O=C(OCCN1CCCCC1)C(O)(c1ccccc1)c1ccccc1	-4.33%	
CCOc1ccc2c3c1O[C@H]1[C@@H](O)C=C[C@H]4[C@@H](C2)N(C)CC[C@@]341		16.1 µM (active)
O=P(O)(O)C(Cl)(Cl)P(=O)(O)O	-6.73%	
C=CCN1CC[C@]23c4c5ccc(O)c4O[C@H]2[C@@H](O)C=C[C@H]3[C@H]1C5	-21.7%	
CC1CCC(C(C)C)C(OC(=O)c2ccccc2N)C1 (centres undefined)	-16.5%	
CCC1(CC)C(=O)NC(=O)N(C)C1=O	-17.9%	
NCC(O)c1cccc(O)c1 (centres undefined)	-22.7%	

Assay: S16 Schwann cell PMP22 intronic element beta-lactamase assay (AID 624044; calls by dose curve;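 also: 0% = DMSO and -100% = potassium clavulanate positive control; nearly all actives have a fitted effect of over 15% in size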)
Details: S16 rat Schwann cells, PMP22 element beta-lactamase FRET, 24 h; series mostly up to 38.3 µM; ratio activity, negative = inhibition: at the top concentration
Summary of the method: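 Beta-lactamase reporter under a PMP22 intronic regulatory element in stable S16 rat Schwann cells; 24 h compound exposure. 460 nm blue signal normalized between DMSO (0%) and potassium clavulanate, with 535 nm FRET tracking viability; curves classed by r2 and response.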

SMILES	ratio activity, negative = inhibition	Potency
[N-]=[N+]=CC(=O)OCC(N)C(=O)O (centres undefined)	1.22%	
C[N+]1(C)CCCCC1COC(=O)C(O)(c1ccccc1)c1ccccc1 (centres undefined)	2.92%	
N#CC1(N2CCCCC2)CCCCC1	-13.1%	
FC(F)OC(F)(F)C(F)Cl (centres undefined)	-0.765%	
CNC1(c2ccccc2Cl)CCCCC1=O (centres undefined)		inactive
CCON=O	3.55%	
O=C(OCCN1CCCCC1)C(O)(c1ccccc1)c1ccccc1	-6.04%	
O=P(O)(O)C(Cl)(Cl)P(=O)(O)O	-0.0928%	
CC1CCC(C(C)C)C(OC(=O)c2ccccc2N)C1 (centres undefined)	-3.89%	
CCC1(CC)C(=O)NC(=O)N(C)C1=O	1.65%	

— PubChem BioAssay (NCATS)
